High-throughput results as filed in PubChem.
Most compounds without a hit are left out; they make up all but 21% or so of the library.
Pf growth 96h: inhibits malaria parasite growth, 96 h | Potency, µM (highest dose often 28.7 µM), hits mostly inhibitors | actives 6.9% (n = 320,000) | P. falciparum luciferase reporter growth, 96 h | AID 504834
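P. falciparum expressing integrated firefly luciferase, in erythrocytes at 2% hematocrit, 0.05% parasitemia, incubated with compounds 96 h at 37 C, 5% CO2. Growth inhibition read as loss of luminescence; two-generation exposure targets delayed-death apicoplast inhibitors.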
Shiga inhibitor: Shiga toxin inhibition. actives 9.2% (n = 290,000). Vero cells, Shiga toxin protein synthesis inhibition reporter. inhibition, % at 38.7 µM; in the data active = inhibition mostly above about 28%, no sharp cut-off; inactive = mostly below about 43%
Pf growth 48h: P. falciparum growth inhibition at 48 hours (one generation) | P. falciparum luciferase growth in erythrocytes, 48 h | AID 504832 | Potency, µM (top dose mostly 28.7 µM), usual class: inhibitors | actives 5.9% (n = 310,000)
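Growth was read as firefly luciferase luminescence after a 48 h, 37 C, 5% CO2 exposure of compounds to reporter-bearing P. falciparum cultures (0.1% parasitemia, 2% hematocrit final) in Albumax-supplemented RPMI 1640.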
SARS PLpro yeast: blocks SARS-CoV papain-like protease in a yeast assay. Potency, µM (titrated, usually from 32.9 µM), hits mostly activators. AID 485353. actives 0.19% (n = 330,000). S. cerevisiae expressing SARS-CoV PLpro, growth rescue; calls by dose curve; note: nearly all actives have a fitted effect of over 55% in size
Cycloheximide cs: affects cycloheximide protein synthesis inhibition readout, counter-screen; max response, %; actives 12% (n = 300,000); cell reporter, cycloheximide protein synthesis inhibition counterscreen; AID 2314; in the data active = max response mostly above about 13%, no sharp cut-off; inactive = mostly below about 14%; note: read at 38.3 µM for the half of the compounds with a filed dose
NS1 inh: influenza NS1 inhibition. AID 2326. actives 0.4% (n = 270,000). Potency, µM (highest dose often 46.1 µM); calls by dose curve; note: actives are rising curves; nearly all actives have a fitted effect of over 50% in size
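A cell-based growth assay was used: compounds that relieve NS1-induced slow growth of budding yeast raise OD600. Assay medium was yeast nitrogen base with ammonium sulphate and -URA supplement, pH 6.0, with 2% galactose.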
A number is an active result; [ ] = dose if it differs, or a comment. Unless noted, calls come from the whole dose curve; as a rule, active = well fitted inhibition curve with a large enough effect; inconclusive = small, poorly fitted or top-dose-only effect, or another doubt; inactive = no such curve, though single readings can be large or run the other way.

`CC(=O)c1cccc(NC(=O)Nc2ccccc2)c1` gave Pf growth 96h inactive, Shiga inhibitor 61.8, Pf growth 48h inactive, SARS PLpro yeast inactive, Cycloheximide cs 25.7 and NS1 inh inactive.
Screening Cc1nc(NC(=O)CCc2ccccc2)ccc1Br returned Shiga inhibitor 137, Pf growth 48h inactive, SARS PLpro yeast inactive, Cycloheximide cs 32 and NS1 inh inactive.
`O=C(Cn1c(=O)oc2ccccc21)Nc1nc(-c2ccc(Br)cc2)cs1` gave Pf growth 96h inactive, Shiga inhibitor inactive, Pf growth 48h inactive, SARS PLpro yeast inactive, Cycloheximide cs inactive and NS1 inh inactive.
Screening CCOc1ccc(NC(=O)c2ccc(NCC(=O)N3CCCCCC3)cc2)cc1 returned Pf growth 96h inactive, Shiga inhibitor inactive, Pf growth 48h inactive, SARS PLpro yeast inactive and Cycloheximide cs 27.
CCOC(=O)C1CCCCN1Cc1ccc(C(F)(F)F)cc1 (configuration not stated) was read as Pf growth 96h 9.3µM, Shiga inhibitor inactive, SARS PLpro yeast inactive, Cycloheximide cs inactive and NS1 inh inactive.
Screening O=C(COC(=O)CCc1ccc(S(=O)(=O)N2CCOCC2)cc1)NC(=O)NC1CCCCC1 returned Pf growth 96h inactive, Shiga inhibitor inactive, Pf growth 48h inactive, SARS PLpro yeast inactive and Cycloheximide cs inactive.
Screening COc1ccccc1CCc1nnc(CCC(=O)N(C)Cc2cccc3ncccc23)o1 returned Pf growth 96h inactive[1.15 µM], Shiga inhibitor inactive, Pf growth 48h inconclusive, SARS PLpro yeast inactive, Cycloheximide cs inactive and NS1 inh inactive.
`CCc1cc(-c2oncc2-c2ccc(OC)cc2)c(O)cc1OC` gave Shiga inhibitor inactive and Cycloheximide cs inactive.
Screening O=C(C1CCN(S(=O)(=O)c2ccc(F)cc2)CC1)N1CCOCC1 returned Pf growth 96h 7.4µM, Shiga inhibitor inactive, Pf growth 48h inactive, SARS PLpro yeast inactive, Cycloheximide cs inactive and NS1 inh inconclusive.
`COc1ccc(C)cc1S(=O)(=O)N(C)CC(N)=O` gave Pf growth 96h 10.4µM, Shiga inhibitor inactive, Pf growth 48h inactive, SARS PLpro yeast inactive, Cycloheximide cs inactive and NS1 inh inactive.
Screening Cc1cc(C)c(NC(=O)c2ccc(CNS(=O)(=O)c3cc(C(F)(F)F)ccc3Cl)cc2)c(C)c1 returned Pf growth 96h inactive, Shiga inhibitor inactive, Pf growth 48h inactive, SARS PLpro yeast inactive, Cycloheximide cs inactive and NS1 inh inactive.
`CCOc1cc(N2CCOCC2)c(OCC)cc1NC(=O)Cc1ccccc1` gave Pf growth 96h inconclusive, Shiga inhibitor inactive, Pf growth 48h inconclusive, SARS PLpro yeast inactive, Cycloheximide cs inactive and NS1 inh inactive.
COC(=O)/C(=C\Nc1ccc(Cl)cc1Cl)NC(=O)c1ccc(Cl)cc1Cl was read as Pf growth 96h inactive, Shiga inhibitor 80, Pf growth 48h inactive, Cycloheximide cs 19 and NS1 inh inactive.
`Cc1ccc2cc(C3CC(c4cccs4)=NN3S(C)(=O)=O)c(Cl)nc2c1` (configuration not stated) gave Pf growth 96h inconclusive, Shiga inhibitor inactive, Pf growth 48h inconclusive, SARS PLpro yeast inactive, Cycloheximide cs inactive and NS1 inh inactive.
COc1cc(Nc2cc(C)nc3ncnn23)cc(OC)c1OC was read as Pf growth 96h inconclusive, Shiga inhibitor inactive, Pf growth 48h 9.3µM, SARS PLpro yeast inactive, Cycloheximide cs inactive and NS1 inh inactive.
Screening COc1ccc(C(=O)Nc2cc(C)nn2-c2ccc(F)cc2)cc1 returned Pf growth 96h inactive, Shiga inhibitor inactive, Pf growth 48h inactive, SARS PLpro yeast inactive, Cycloheximide cs inactive and NS1 inh inactive.
COc1cc(CNCc2cccc(OC)c2OC)cc(OC)c1 was read as Pf growth 96h inactive, Pf growth 48h inactive, SARS PLpro yeast inactive, Cycloheximide cs inactive and NS1 inh inconclusive.
`COc1ccccc1OCC(=O)Nc1sc2c(c1C(=O)NCC1CCCO1)CCC2` (configuration not stated) gave Pf growth 96h 10µM, Shiga inhibitor inactive, Pf growth 48h 13µM, SARS PLpro yeast inactive, Cycloheximide cs inactive and NS1 inh inactive.
Screening O=C(c1ccc2ccccc2c1)N1CCCCC1 returned Pf growth 96h inactive, Shiga inhibitor inactive, Pf growth 48h inactive, SARS PLpro yeast inactive, Cycloheximide cs inactive and NS1 inh inactive.
